# GALK inh – inhibitors of human galactokinase (GALK) | P51570 | recombinant GALK, Kinase-Glo ATP luminescence, 1 h | Potency, µM (series often up to 57.5 µM), without a hit: at the top dose activity, negative = inhibition, usual class: inhibitors | 44,000 tested, under 10 active;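 note: plate controls were full GALK reaction for no effect and reaction lacking GALK for full effect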
#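 5 nM GALK with 35 µM ATP and 100 µM galactose in HEPES pH 8.0, MgCl2, NaCl, DTT, BSA; 1 h RT reaction, remaining ATP detected by Kinase-Glo Plus luminescence after 10 min; qHTS concentration series.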
# S16 F2sN tox – cytotoxicity in S16 Pmp22-F2sN Schwann cells. S16 Pmp22-F2sN Schwann cells viability, CellTiter-Glo, 24 h. Potency, µM (top dose mostly 57.5 µM), for the others: top-dose activity change, negative = cytotoxicity, usual class: cytotoxic. 43,000 compounds, 0.48% hits; note: potency is the fitted concentration of half-maximal effect; % is set by controls: 0 for no effect and ±100 for the full control effect; nearly all actives have a fitted effect of over 65% in size
#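 S16 Pmp22-F2sN Schwann cells (500-1,000/well) in phenol-red-free DMEM with 10% FBS received 23 nL compound by pin tool for 24 h at 37 °C. Viability was then read as CellTiter-Glo luminescence after 15 min at room temperature.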
# PMP22 txn – PMP22 gene transcription modulation; S16 Pmp22-F2sN Schwann cells, FLuc/NLuc coincidence luminescence, 24 h; Potency, µM (doses to about 57.5 µM), without a hit: top-dose activity change, negative = inhibition, most hits filed as inhibitors; 43,000 compounds, 2% hits; active = clear falling dose curves in both reporters; inconclusive = both reporters move, but less clearly or upward; inactive = either reporter flat; the % is the NLuc reporter signal; note: potency is the fitted concentration of half-maximal effect; % is set by controls: 0 for no effect and ±100 for the full control effect
#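 S16 Schwann cells carrying FLuc/NLuc coincidence reporter in the Pmp22 3' UTR treated with compound 24 h at 37C; FLuc then NLuc luminescence read sequentially by dual-luciferase reagents.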
# mTORC1 inh – reduces mTORC1 signaling in Tsc2 and p53 null MEF cells | Tsc2-/- p53-/- MEF, phospho-rpS6 immunofluorescence/PI, 24 h | Potency, µM (series often up to 38.3 µM), inactives show at the top dose activity change, negative = inhibition, hits mostly inhibitors | 44,000 compounds, 0.78% hits;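 note: potency is the fitted concentration of half-maximal effect; plate controls were DMSO for no effect and rapamycin for full effect; nearly all actives have a fitted effect of over 50% in size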
#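 Immunofluorescence of rpS6 phosphorylation in Tsc2-/-, p53-/- MEFs after 24 h compound exposure, normalized to propidium iodide signal. Activity is expressed as % positive cells, thresholded with 7.5 nM rapamycin.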
# PTAP-TSG101 blk – inhibitors of HIV-1 PTAP binding to human TSG101, validation | 44,000 tested, under 10 active | Potency, µM (highest dose often 115 µM), most hits filed as inhibitors | Fluorescence polarization, FITC-PTAP peptide/Tsg101, 20 min | Q99816; note: potency is the fitted concentration of half-maximal effect; 0% is about no effect
#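 FITC-labeled PTAP peptide (50 nM final) binding to Tsg101 binding domain (10 uM final) read by fluorescence polarization after 20 min at r.t. in HEPES pH 7.5 buffer. Actives by CRC class, <25 µM.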
# NLuc sat counter – counter-screen for PMP22 expression modulators: NanoLuc inhibition, saturating substrate | AID 1508638 | Potency, µM (series often up to 57.5 µM), for the others: at the highest dose activity change, negative = inhibition, most hits filed as inhibitors | Secreted NLuc enzyme (filtered S16 cell medium), Nano-Glo luminescence | 690 compounds, 4% hits | shares compounds with PMP22 txn; note: potency is the fitted concentration of half-maximal effect; % is set by controls: 0 for no effect and ±100 for the full control effect
# NLuc Km counter – inhibits NanoLuc under Km conditions, PMP22 counter-screen. 690 compounds, 5% hits. shares compounds with PMP22 txn. Potency, µM (titrated, usually from 57.5 µM), without a hit: top-dose activity change, negative = inhibition, usual class: inhibitors. secreted NLuc enzyme, coelenterazine luminescence, Km conditions; note: potency is the fitted concentration of half-maximal effect; % is set by controls: 0 for no effect and ±100 for the full control effect
# FLuc counter – firefly luciferase enzyme inhibition artifact for PMP22 screen; shares compounds with PMP22 txn; purified P. pyralis FLuc, luminescence, 10 min; Potency, µM (series often up to 57.5 µM), for inactives: at the highest dose activity, negative = inhibition, most hits filed as inhibitors; 690 tested, under 10 active; note: % of control where 0% means no effect
# Target sequence (P08659 whole entry, looked up): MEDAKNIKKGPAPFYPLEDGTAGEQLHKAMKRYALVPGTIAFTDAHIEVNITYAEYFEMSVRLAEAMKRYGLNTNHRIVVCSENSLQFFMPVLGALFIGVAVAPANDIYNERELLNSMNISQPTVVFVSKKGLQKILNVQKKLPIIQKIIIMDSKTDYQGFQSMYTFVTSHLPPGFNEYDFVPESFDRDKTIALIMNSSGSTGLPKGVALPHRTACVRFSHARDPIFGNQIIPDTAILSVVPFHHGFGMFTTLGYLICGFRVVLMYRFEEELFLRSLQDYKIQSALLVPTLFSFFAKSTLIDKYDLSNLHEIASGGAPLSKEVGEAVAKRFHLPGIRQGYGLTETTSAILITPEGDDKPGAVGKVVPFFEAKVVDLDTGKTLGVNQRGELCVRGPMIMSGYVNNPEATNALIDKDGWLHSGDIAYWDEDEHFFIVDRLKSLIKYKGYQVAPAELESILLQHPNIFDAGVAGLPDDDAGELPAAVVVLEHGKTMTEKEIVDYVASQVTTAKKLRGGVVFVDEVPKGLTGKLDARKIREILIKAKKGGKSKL
# S16 F2sN tox cnf – confirmation of cytotoxicity in S16 Pmp22-F2sN Schwann cells (luciferase reporters placed in the Pmp22 gene) | S16 Schwann cells viability, CellTiter-Glo ATP luminescence, 24 h | Potency, µM (highest dose often 57.5 µM), for the others: at the top dose activity change, negative = viability loss, most hits filed as cytotoxic | 690 compounds, 7% hits | shares compounds with PMP22 txn; note: potency is the fitted concentration of half-maximal effect; % is set by controls: 0 for no effect and ±100 for the full control effect
# PMP22 txn cnf – confirmation of modulators of PMP22 gene transcription in S16 cells; S16 Schwann cells Pmp22-F2sN, dual luciferase, 24 h; shares compounds with PMP22 txn; AID 1508646; 690 compounds, 22% hits; Potency, µM (highest dose often 57.5 µM), inactives show top-dose activity change, negative = inhibition, hits mostly inhibitors; active = clear falling dose curves in both reporters; inconclusive = both reporters move, but less clearly or upward; inactive = either reporter flat; the % is the FLuc reporter signal; note: potency is the fitted concentration of half-maximal effect
# * marks the source's active call; other numbers are inactive results; i = inactive; ? = inconclusive; . = no result shown. Compounds with a hit are over-represented: about 2.8% of the library has one in this group of screens. Unless noted, calls come from the whole dose curve; as a rule, active = well fitted curve in the direction sought with a large enough effect; inconclusive = small, poorly fitted or top-dose-only effect, or another doubt; inactive = no such curve, though single readings can be large; an effect the other way counts as inactive or inconclusive.
SMILES,GALK inh,S16 F2sN tox,PMP22 txn,mTORC1 inh,PTAP-TSG101 blk,NLuc sat counter,NLuc Km counter,FLuc counter,S16 F2sN tox cnf,PMP22 txn cnf
CC(=O)c1ccc(NC(=O)CSc2cn(CC(=O)N3CCCCC3)c3ccccc23)cc1,3.7%,-12.2%,?,-21.2%,i,.,.,.,.,.
O=C(Cn1c(=O)n(Cc2ccccc2)c(=O)c2sc3ccccc3c21)Nc1ccc(F)cc1,-14.2%,?,14.2µM*,-11.1%,i,-12.8%,3.1%,1.2%,?,?
CC(C)Sc1nc2sc3c(c2c(=O)n1-c1ccccc1)CCCC3,-18.7%,14.0%,?,3.6%,i,.,.,.,.,.
CCc1ccccc1N(C)C(=O)c1cn(-c2cccc(OC)c2)c(=O)c2ccccc12,0.0%,-3.7%,-29.4%,1.6%,i,.,.,.,.,.
O=C(COc1ccc(F)cc1)Nc1ccc2nc(SCc3ccccc3)sc2c1,0.0%,17.0%,6.96µM*,-12.9%,i,-0.6%,-1.0%,8.5%,-5.8%,?
CCOc1ccc(NC(=O)CSc2oc(-c3cccs3)nc2S(=O)(=O)c2ccc(C)cc2)cc1,6.7%,-6.5%,?,0.0%,i,.,.,.,.,.
CCN(CC)c1cc(C)c2cc(NC(=O)/C=C/c3ccccc3Cl)ccc2n1,7.0%,?,11.9µM*,?,i,?,-16.6%,-24.5%,?,?
O=C(NCCSc1c(-c2ccc(Br)cc2)[nH]c2ccccc12)c1ccc(S(=O)(=O)N2CCOCC2)cc1,4.5%,-19.0%,8µM*,-16.2%,i,-10.1%,4.8%,8.9%,0.6%,?
O=c1c2cnn(-c3ccc(F)cc3)c2ncn1Cc1ccccc1Cl,5.5%,4.7%,-7.3%,1.3%,i,.,.,.,.,.
Cc1ccc(C)c(Nc2cc(C(=O)NCCCN(C)C3CCCCC3)c3ccccc3n2)c1,6.0%,?,?,?,i,.,.,.,.,.
COc1ccc(Nc2cc(C)nc3c(C)c(C)ccc23)cc1,-0.5%,19.1%,14.2µM*,?,i,-1.2%,0.4%,0.3%,3.2%,-23.5%
Cc1cccc(N2CCN(C(=O)c3ccc(CS(=O)c4cccc(Cl)c4)o3)CC2)c1C (configuration not stated),2.2%,?,9.58µM*,7.36µM*,i,-18.5%,?,-2.5%,-14.7%,?
COc1cccc(OC(=O)CSc2nnc(-c3ccccc3OC)o2)c1,-0.6%,7.2%,-29.2%,-5.2%,i,.,.,.,.,.
COc1ccccc1-c1cc(C(F)(F)F)nc(S(=O)(=O)CCCC(=O)Nc2ccc(F)c(Cl)c2)n1,4.7%,7.7%,-3.2%,8.9%,i,.,.,.,.,.
CC(CNC(=O)CCCn1c(=O)c2cccn2c2ccc(F)cc21)c1ccccc1 (configuration not stated),0.0%,-14.1%,18.9µM*,4.9%,i,?,-6.9%,5.5%,-1.1%,?
Cc1ccc(C)c(N2CCN(c3nccn4nc(-c5ccc(Br)cc5)cc34)CC2)c1,5.1%,14.8%,-63.7%,13.4%,i,.,.,.,.,.
CCOc1ccc2oc(=O)cc(CN3CCN(c4ccccc4)CC3)c2c1,-2.6%,-23.6%,?,4.8%,i,.,.,.,.,.
COc1ccc2c(c1)CC(C(=O)Nc1ccc(OC)cc1OC)CO2 (configuration not stated),2.8%,-2.6%,-15.4%,-18.6%,i,.,.,.,.,.
O=C(Nc1nc2ccc(F)cc2s1)c1nc(S(=O)(=O)Cc2ccccc2F)ncc1Cl,3.2%,?,9.46µM*,?,i,-19.6%,?,2.0%,?,12.9µM*
O=C(Cn1cc(C(=O)c2ccco2)c2ccccc21)Nc1ccccc1Cl,0.0%,-1.0%,?,?,i,.,.,.,.,.
Cc1cccc(N2CCN(C(=O)C3CCN(S(=O)(=O)c4ccc5c(c4)oc(=O)n5C)CC3)CC2)c1C,0.4%,-14.8%,20µM*,-0.1%,i,-5.5%,2.8%,1.5%,-14.7%,-27.6%
Cc1cc(C)c(NC(=O)Cn2c(=O)oc3cc(S(=O)(=O)N4CCCCCC4)ccc32)c(C)c1,-1.4%,-12.9%,?,-3.3%,i,-16.1%,1.7%,1.9%,-16.2%,?
CSCCC(NS(=O)(=O)c1ccc2c(c1)oc(=O)n2C)C(=O)N1CCN(c2cccc(Cl)c2)CC1 (configuration not stated),0.5%,-20.6%,-24.6%,-2.7%,i,.,.,.,.,.
COc1ccc(NC(=O)CCCn2c(=O)c3cccn3c3cccnc32)cc1Cl,-0.6%,-0.5%,15µM*,-4.2%,i,-17.4%,-17.7%,-6.7%,-5.9%,-25.9%
O=C(NCCSc1c(-c2ccccc2)[nH]c2ccccc12)c1ccc(S(=O)(=O)N2CCOCC2)cc1,3.4%,-27.0%,9.46µM*,-16.8%,i,-13.5%,-15.6%,7.3%,-19.8%,-8.9%
COc1ccc(-c2cc(C(F)(F)F)n3nc(C)c(-c4ccccc4)c3n2)cc1OC,?,22.7%,10.6µM*,-10.9%,i,0.1%,2.0%,5.4%,-6.6%,?
O=C(Nc1ccc(Cl)cc1)c1cc(S(=O)(=O)N2CCc3ccccc32)ccc1F,3.0%,-19.9%,?,?,i,.,.,.,.,.
